Compounds without any hit were thinned out: in the full panel of roughly 83,000, 20% have a hit.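 The test compound was applied at a single concentration to cells in 96-well plates for 48 hours, and percent growth was recorded.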 A number with no mark means an inactive call. Active and inactive are the calls of the source. How the source made its calls: active means growth percent below 10; inactive means the rest.
Assays:
Experiment in all cases: NCI-60 one-dose screen, 48 h (100 = growth as untreated, 0 = no growth, -100 = all killed)
HCT-15 colon = conditions: 10 µM unless noted
HT29 colon = conditions: 10 µM unless noted
SNB-19 CNS = conditions: 10 µM unless noted
U251 CNS = conditions: 10 µM unless noted
PC-3 prostate = conditions: 10 µM unless noted
SK-MEL-5 melanoma = conditions: 10 µM unless noted
UACC-62 melanoma = conditions: 10 µM unless noted
LOX IMVI melanoma = conditions: 10 µM unless noted
SK-MEL-28 melanoma = conditions: 10 µM unless noted
SK-MEL-2 melanoma = conditions: 10 µM unless noted
EKVX NSCLC = conditions: 10 µM unless noted
SN12C renal = conditions: 10 µM unless noted
UO-31 renal = conditions: 10 µM unless noted
TK-10 renal = conditions: 10 µM unless noted
ACHN renal = conditions: 10 µM unless noted
CAKI-1 renal = conditions: 10 µM
CCRF-CEM leukemia = conditions: 10 µM unless noted
MOLT-4 leukemia = conditions: 10 µM unless noted
A498 renal = conditions: 10 µM unless noted
SNB-75 CNS = conditions: 10 µM unless noted

CCCC(=O)NC(c1cccnc1)c1cc(C(C)=O)c2cccnc2c1O (centres undefined)
growth (HCT-15 colon): 19.6% | growth (HT29 colon): 26.9% | growth (SNB-19 CNS): 29.5% | growth (U251 CNS): 23.3% | growth (PC-3 prostate): 39.2% | growth (SK-MEL-5 melanoma): 0.739% (active) | growth (UACC-62 melanoma): 1.58% (active) | growth (LOX IMVI melanoma): 27% | growth (SK-MEL-28 melanoma): 34.1% | growth (SK-MEL-2 melanoma): 62.8% | growth (EKVX NSCLC): 22.3% | growth (SN12C renal): 43.9% | growth (UO-31 renal): 13.6% | growth (TK-10 renal): 39.1% | growth (ACHN renal): 14.5% | growth (CAKI-1 renal): 20.5% | growth (CCRF-CEM leukemia): 20.8% | growth (MOLT-4 leukemia): 25.1%

O=[N+]([O-])c1ccc(-c2nnc(SCc3ccc(O)c4ncccc34)o2)cc1
growth (HCT-15 colon): 10.9% | growth (HT29 colon): 47.4% | growth (SNB-19 CNS): 22.2% | growth (U251 CNS): 16.2% | growth (PC-3 prostate): 15% | growth (UACC-62 melanoma): 25.3% | growth (LOX IMVI melanoma): 25% | growth (SK-MEL-28 melanoma): 38.9% | growth (SK-MEL-2 melanoma): 25% | growth (EKVX NSCLC): 27.3% | growth (SN12C renal): 17.1% | growth (UO-31 renal): 7.09% (active) | growth (TK-10 renal): 29.2% | growth (ACHN renal): 12.6% | growth (CAKI-1 renal): 22.9% | growth (A498 renal): 27.7% | growth (CCRF-CEM leukemia): 19.2% | growth (MOLT-4 leukemia): 25.1%

O=C(Nc1cccc(Cl)c1)Nc1nc2ccc(-c3cccc4ccccc34)cc2s1
growth (HCT-15 colon): 34.1% | growth (HT29 colon): 49.4% | growth (SNB-19 CNS): 56.4% | growth (U251 CNS): 35.4% | growth (PC-3 prostate): 24.9% | growth (SK-MEL-5 melanoma): 54.4% | growth (UACC-62 melanoma): 42.3% | growth (SK-MEL-28 melanoma): 73.3% | growth (SK-MEL-2 melanoma): 82.6% | growth (EKVX NSCLC): 56.4% | growth (SN12C renal): 53% | growth (UO-31 renal): 47.4% | growth (TK-10 renal): 74.7% | growth (ACHN renal): 40.3% | growth (CAKI-1 renal): 37.9% | growth (CCRF-CEM leukemia): 40.4% | growth (MOLT-4 leukemia): 41.5%

COc1ccc(-c2nnc(SCc3ccc(O)c4ncccc34)o2)cc1
growth (HCT-15 colon): 10.1% | growth (HT29 colon): 89.1% | growth (SNB-19 CNS): 22.3% | growth (U251 CNS): 20% | growth (PC-3 prostate): 26.2% | growth (SK-MEL-5 melanoma): 9.31% (active) | growth (UACC-62 melanoma): 42.8% | growth (LOX IMVI melanoma): 19.7% | growth (SK-MEL-28 melanoma): 41.7% | growth (EKVX NSCLC): 57.8% | growth (SN12C renal): 46.6% | growth (UO-31 renal): 8.44% (active) | growth (TK-10 renal): 56.4% | growth (ACHN renal): 23.6% | growth (CAKI-1 renal): 32.1% | growth (A498 renal): 69.8% | growth (CCRF-CEM leukemia): 15.7% | growth (MOLT-4 leukemia): 28.1%

COc1cc2cc(Oc3ccc(NC(=O)Nc4cccc(C(F)(F)F)c4)cc3)c(C)nc2cc1OCCN(C)C
growth (HCT-15 colon): 25% | growth (HT29 colon): 60.1% | growth (SNB-19 CNS): 99% | growth (U251 CNS): 84.8% | growth (PC-3 prostate): 85.9% | growth (SK-MEL-5 melanoma): 81.2% | growth (UACC-62 melanoma): 100% | growth (LOX IMVI melanoma): -74.9% (active) | growth (SK-MEL-28 melanoma): 91.6% | growth (SK-MEL-2 melanoma): 111% | growth (EKVX NSCLC): 92.9% | growth (SN12C renal): 92.3% | growth (UO-31 renal): 89.8% | growth (TK-10 renal): 110% | growth (ACHN renal): 97.3% | growth (CAKI-1 renal): 89.9% | growth (CCRF-CEM leukemia): 71.4% | growth (MOLT-4 leukemia): 80.5%

O=C1/C(=C/c2ccccc2[N+](=O)[O-])Oc2ccc(O)cc21
growth (HCT-15 colon): -31.4% (active) | growth (SNB-75 CNS): 54.2% | growth (SNB-19 CNS): 79.3% | growth (U251 CNS): 56.9% | growth (PC-3 prostate): 57.1% | growth (SK-MEL-5 melanoma): 90.8% | growth (UACC-62 melanoma): 37.1% | growth (LOX IMVI melanoma): -46.2% (active) | growth (SK-MEL-28 melanoma): 43.3% | growth (SK-MEL-2 melanoma): 75% | growth (EKVX NSCLC): 69.8% | growth (SN12C renal): 30.9% | growth (UO-31 renal): 21.4% | growth (TK-10 renal): 99.1% | growth (ACHN renal): 2.35% (active) | growth (CAKI-1 renal): 48.3% | growth (A498 renal): 87.3% | growth (CCRF-CEM leukemia): -2.68% (active) | growth (MOLT-4 leukemia): 6.41% (active)

Oc1ccc(CSc2nnc(-c3ccccc3)o2)c2cccnc12
growth (HCT-15 colon): 10.6% | growth (HT29 colon): 88.8% | growth (SNB-19 CNS): 17% | growth (U251 CNS): 10.9% | growth (PC-3 prostate): 21.8% | growth (UACC-62 melanoma): 5.32% (active) | growth (LOX IMVI melanoma): 5.66% (active) | growth (SK-MEL-28 melanoma): 21.7% | growth (SK-MEL-2 melanoma): 35.4% | growth (EKVX NSCLC): 33.1% | growth (SN12C renal): 32.1% | growth (UO-31 renal): 1.52% (active) | growth (TK-10 renal): 28.6% | growth (ACHN renal): 10.4% | growth (CAKI-1 renal): 16.6% | growth (A498 renal): 70.7% | growth (CCRF-CEM leukemia): 10% | growth (MOLT-4 leukemia): 14.4%

O=C(CCCCCCN1CC(=O)N2[C@@H](c3cccc(Cl)c3)c3[nH]c4ccccc4c3C[C@H]2C1=O)NO
growth (HCT-15 colon): 85.7% | growth (HT29 colon): 30.6% | growth (SNB-19 CNS): 61.2% | growth (U251 CNS): 44.9% | growth (PC-3 prostate): 42.6% | growth (UACC-62 melanoma): 16% | growth (LOX IMVI melanoma): -80.3% (active) | growth (SK-MEL-28 melanoma): 40.2% | growth (SK-MEL-2 melanoma): 56% | growth (EKVX NSCLC): 70.1% | growth (SN12C renal): 65.7% | growth (UO-31 renal): 60.3% | growth (TK-10 renal): 57.1% | growth (ACHN renal): 87.1% | growth (CAKI-1 renal): 47.7% | growth (A498 renal): 72.8% | growth (CCRF-CEM leukemia): 17.1% | growth (MOLT-4 leukemia): 17.5%

From PubChem BioAssay (NCI)
